The values below come from PubChem BioAssay AID1778 (Sanford-Burnham Center for Chemical Genomics, 2009).

The structures appear in SMILES notation. About 260 (0.09%) of roughly 290,000 compounds were called active. Many of the other results were omitted from the sample, so actives are more common in it than they were. Measured potencies and affinities stand elsewhere. Unmarked numbers belong to inactive results. No stated cut-off is given here; in the data, active means inhibition above about 50%; inactive means the rest.

The target of this test is Kappa-type opioid receptor (Homo sapiens) (UniProt P41145). The test is described as follows: KOR antagonists, beta-arrestin recruitment, cell-based, luminescence, uHTS (AID 1778). The note with it: antagonist mode, active compounds read high; at 10 µM unless noted.
Sequence of Kappa-type opioid receptor (Homo sapiens) (P41145 whole entry, looked up): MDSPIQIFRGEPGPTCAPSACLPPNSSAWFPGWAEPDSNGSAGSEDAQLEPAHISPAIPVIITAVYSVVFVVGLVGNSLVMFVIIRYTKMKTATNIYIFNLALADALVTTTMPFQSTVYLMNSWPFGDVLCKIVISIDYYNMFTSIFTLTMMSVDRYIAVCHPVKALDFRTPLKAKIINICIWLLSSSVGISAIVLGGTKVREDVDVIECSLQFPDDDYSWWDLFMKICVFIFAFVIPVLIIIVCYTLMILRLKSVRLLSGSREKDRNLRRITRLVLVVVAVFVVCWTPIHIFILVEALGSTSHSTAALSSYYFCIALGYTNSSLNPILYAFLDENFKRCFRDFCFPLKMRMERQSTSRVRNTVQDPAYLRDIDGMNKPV
On to `CCNCc1cc(Cl)c(OCc2ccccc2)c(OCC)c1`, for which the inhibition is 12.3%.

On to `CN(C)S(=O)(=O)c1cccc(N=C2SCCN2Cc2ccccc2)c1`, for which the inhibition is -13.6%.

Regarding `NNC(=O)c1cc(-c2cccs2)nc2ccccc12`, the inhibition was 40.8%.

As for `COc1ccc(CNC2CCCc3ccccc32)cc1OC` (stereo unspecified), the inhibition was -0.9%.

In the case of `COc1ccc(OCCSc2nnc(C)n2-c2ccccc2)cc1`, the inhibition was -14.2%.

Turning to `COc1ccc(CC(=O)Nc2ccc(C(C)=O)cc2)cc1`, the inhibition is -81.9% [at 20 µM].

Take `Cc1cc(N)nc2nc(C(F)(F)F)nn12`: the inhibition is -5.6%.

Consider `NC(=S)c1ncc(C(F)(F)F)cc1Cl`, for which the inhibition is -11.8%.

For the compound `Oc1ccc(CN2CCCCC2)c2cccnc12`, the inhibition was -7.4%.

On to `Oc1[nH]c2ccc(Br)cc2c1N=NC(=S)N1CCOCC1`, for which the inhibition was 49.6%.

Consider `CCOC(=O)N1CCN(C(=O)CNC(=O)c2ccc(Br)o2)CC1`, for which the inhibition is 3.7% [at 20 µM].

On to `CCOc1ccc(C(=O)NCC(=O)OCC(=O)N2CCCCC2)cc1`, for which the inhibition is -18.2%.

Take `CCOc1ncccc1C(=O)NCCc1ccc(S(N)(=O)=O)cc1`: the inhibition was -2.5%.

In the case of `Cc1ccc(-c2cc(C(=O)Nc3cc(C)ccc3C)[nH]n2)c(O)c1`, the inhibition was 9.1%.

As to `O=C(NCc1ccco1)c1cccc(C(F)(F)F)c1`, the inhibition is -35.4% [at 20 µM].

For the compound `CCN(CC)CCn1c2ccccc2c2cnc(N=CN(C)C)c(C#N)c21`, the inhibition is -24.3%.

As to `COc1ccccc1-c1ccc(Nc2cccc(C(F)(F)F)c2)nn1`, the inhibition was -2.2%.

Regarding `Cn1ccnc1SCc1nc2c(cnn2-c2ccccc2)c(=O)[nH]1`, the inhibition was -17.7%.

On to `CCOC(=O)c1cc2c(ccc3ccccc32)oc1=O`, for which the inhibition is -26.8% [at 20 µM].

As for `N#C/C(=C/c1ccco1)C(N)=S`, the inhibition is -13.4%.

As for `COc1ccc(NC(=O)c2ccccc2)cc1NS(=O)(=O)c1ccc(F)cc1`, the inhibition is -5%.

Take `O=C(/C=C/c1ccc([N+](=O)[O-])cc1)Oc1ccc(/C=N/NC(=O)c2ccncc2)cc1`: the inhibition was -27.5%.

Take `CN1/C(=C\C=C2/C(=O)Oc3ccccc3C2=O)C(C)(C)c2ccccc21`: the inhibition is -18.4%.

On to `COc1ccc(C(=O)/C=C/C(=O)N(CC(=O)NC2CCCCC2)Cc2ccccc2OC)c(O)c1`, for which the inhibition is 56.3% (active).

For `CN1CC(=O)N(CC(=O)NCc2ccc(F)cc2)c2ccccc2C1=O`, the inhibition is 3%.

On to `Cc1ccccc1Cn1c(=O)n(-c2ccccc2)c(=O)c2ccc(C(=O)NCc3ccco3)cc21`, for which the inhibition is 20.6%.

Consider `CC(C)(C)NC(=O)c1cc(NC(=O)c2cccs2)cc(NC(=O)c2cccs2)c1`, for which the inhibition was -34.4%.

With `COc1ccc(N2CCN(CCCNC(=O)Cn3c(=O)c4cccn4c4ccccc43)CC2)cc1`, the inhibition is 47.8%.

Take `CC(=O)c1c(C)nn(CCC(=O)O)c1C`: the inhibition was 18.3%.

Regarding `O=C(Nc1nnc(C2=COCCO2)o1)c1ccc(Cc2ccccc2)cc1`, the inhibition was -22.6% [at 20 µM].

On to `C=C1C(=O)O[C@@H]2C[C@@H](C)[C@@H]3C=CC(=O)[C@@]3(C)[C@@H](OC(C)=O)[C@H]12`, for which the inhibition was 26.1%.

Turning to `Cc1ccc(-c2csc(N3C(=N)SCC3=O)n2)cc1`, the inhibition is 26.9%.

`C/C(=N\Nc1nc(-c2ccccn2)nc2ccccc12)c1ccc(F)cc1`: the inhibition is 31.6%.

As to `CC1Oc2ccccc2C=C1/C=N/NC(=O)c1ccncc1` (stereo unspecified), the inhibition is 22.3%.

Consider `CC(=O)c1cc2c(ccc3ccccc32)oc1=O`, for which the inhibition is -8.6%.

Turning to `CC(NCCC(c1ccccc1)c1ccccc1)c1ccccc1` (stereo unspecified), the inhibition was -18.9%.

Take `Clc1cc2cccnc2c2ccccc12`: the inhibition is 1.4%.

For the compound `CC(C)(C)C(=O)/C(C#N)=C/c1cccs1`, the inhibition was 1.1%.

`C/C(=N/NC(=O)c1ccccn1)c1ccc(O)cc1`: the inhibition was 12.9%.

`O=C(N/N=C/c1cc2cc3c(cc2nc1Cl)OCO3)c1ccncc1`: the inhibition was -14.5%.

For the compound `O=C(O)c1ccc(-c2ccccc2)[nH]c1=O`, the inhibition is 5.6%.

Take `CC(NC(=O)CN1CCCC1)C12CC3CC(CC(C3)C1)C2` (stereo unspecified): the inhibition is -12%.

Regarding `O=C(CSC1=NC(=O)C(c2ccccc2)C(=O)N1)Nc1cccc(Cl)c1` (stereo unspecified), the inhibition was -48.8%.

Take `Oc1[nH]c2ccccc2c1C=Nc1ccc2c(c1)OCO2`: the inhibition was -33.1%.

For the compound `CNC(=S)N1N=C(c2ccc(C)cc2)CC1c1ccc(N(C)C)cc1` (stereo unspecified), the inhibition was 7.7%.

With `Cc1ccc(S(=O)(=O)Nc2cccc3ncccc23)s1`, the inhibition is 107% (active).

Take `Oc1[nH]c2ccccc2c1N=NC(=S)N1CCOCC1`: the inhibition was 63.2% (active).

With `Cc1ccc(C(=O)Nc2nnc(-c3ccco3)o2)cc1`, the inhibition is 14.7%.

On to `CCNc1cc(Nc2c(C)n(C)n(-c3ccccc3)c2=O)c([N+](=O)[O-])c2nonc12`, for which the inhibition is 13.1%.

In the case of `CN(C)CC(CCCCC(CN(C)C)C(=O)c1ccccc1)C(=O)c1ccccc1` (stereo unspecified), the inhibition is 12.5%.

With `COc1ccc(NC(=O)/C(Cl)=C(/Cl)S(=O)(=O)Cc2ccccc2)cn1`, the inhibition was 58.9%.

Take `CN1CCN(C2CC(=O)N(CCc3ccccc3)C2=O)CC1` (stereo unspecified): the inhibition is 10.4%.

For `C(=C\c1ccccc1)/CSc1ccccn1`, the inhibition was -4.7%.

With `COc1cc(/C=C2/N=C(C3CCCCC3)OC2=O)cc(OC)c1OC`, the inhibition is -1.6%.

On to `Cc1ccc(SCC(=O)N2CCc3ccccc32)cc1`, for which the inhibition was -4.7%.

Consider `CN(Cc1ccccc1)c1ccc(C(CC(N)=O)NC(=O)c2ccccc2)cc1[N+](=O)[O-]` (stereo unspecified), for which the inhibition was -1.2% [at 20 µM].

Regarding `O=[N+]([O-])c1ccc2nc(-c3ccccc3)cc(-c3ccccc3)c2c1`, the inhibition was 14.3%.

Regarding `CC(=O)N1N=C(c2ccccc2)CC1c1cccc([N+](=O)[O-])c1` (stereo unspecified), the inhibition was -7% [at 20 µM].

Take `O=C(CSc1ccc2nnc(-c3ccccn3)n2n1)NCc1ccco1`: the inhibition is -19.3%.

With `C/C(=C\c1ccc(F)cc1)C(=O)c1c(C)cc(C)[nH]c1=O`, the inhibition is 5.1%.

In the case of `COc1ccc(C2=NN(C(=O)c3cccs3)C(c3ccccc3OC)C2)cc1OC` (stereo unspecified), the inhibition was 3.2%.

As to `C/C(=N\NC(=O)COc1ccccc1-c1ccccc1)c1cccnc1`, the inhibition was -42.8%.

On to `Cc1ccccc1C(=O)NC1CC2CCCC(C1)N2Cc1ccccc1` (stereo unspecified), for which the inhibition was -8.6% [at 20 µM].

Take `CC(CCc1ccccc1)NC(=O)c1cccc(F)c1` (stereo unspecified): the inhibition was -19.3% [at 20 µM].

Turning to `Nc1c2c(nc3sc4c(c13)CCCC4)CCCCCC2`, the inhibition is -20.4%.

Regarding `C/C(=N\NC(=O)C(c1ccccc1)c1ccccc1)c1ccccn1`, the inhibition was 81.1% (active).

Consider `Cc1nc(-c2noc(-c3ccc(Cl)cc3)n2)c(C(F)(F)F)o1`, for which the inhibition is 31.9%.

In the case of `COc1ccc(C)cc1NC(=O)C(Sc1nnc(Nc2cc(C)ccc2OC)s1)c1ccccc1` (stereo unspecified), the inhibition is -5.6%.

As to `CCc1nnc(NC(=O)c2c(OC)cccc2OC)s1`, the inhibition was -5.6%.

Regarding `O=C(Nc1nccs1)c1cc(Cl)ccc1[N+](=O)[O-]`, the inhibition is 8.6%.

Turning to `Cc1cccc(Cc2cnc(N3C(=N)SC(c4ccccc4)C3=O)s2)c1` (stereo unspecified), the inhibition was -7.2%.

As to `CCOC(=O)c1cnn(-c2nc3sc4c(c3c(=O)[nH]2)CCCC4)c1N`, the inhibition is 75% (active).

Consider `CC1(C)CC(=O)C(/C=N/c2ccccn2)=C(O)C1`, for which the inhibition is 40.5%.

Turning to `N=C1SC(c2ccccc2)C(=O)N1c1ncc(Cc2ccccc2)s1` (stereo unspecified), the inhibition was 1.3%.

As for `O=C(Oc1c(Cl)cc(Cl)c2cccnc12)c1cccc([N+](=O)[O-])c1`, the inhibition is 99.6% (active).

With `Cc1ccc(NC(=O)c2cc(N3C(=O)C=CC3=O)ccc2N2CCOCC2)cc1Cl`, the inhibition was -45.3%.

On to `COc1cccc(NC(=O)C2CCN(C(=O)NC3CCCCC3)CC2)c1`, for which the inhibition is -51.6%.

As to `COc1ccc(CCN2C(=O)C(Oc3ccccc3C)C2c2ccc3c(c2)OCO3)cc1` (stereo unspecified), the inhibition was -11%.

`S=c1sc2c(N3CCOCC3)ncnc2n1-c1ccccc1`: the inhibition is -30.9%.

On to `Oc1c(I)cc(I)c2cccnc12`, for which the inhibition was -35.5%.

Regarding `Cc1oc2c(c(=O)c1C)C(=O)CC(c1ccccc1)C2` (stereo unspecified), the inhibition is -21.1%.

Consider `COc1cccc(NC(=O)CSc2ccc3nnc(-c4ccccn4)n3n2)c1`, for which the inhibition was 3%.

Regarding `O=C(Cc1cccs1)Nc1ccccc1C(=O)O`, the inhibition is 27.3%.

With `C[C@@H]1CCC[C@]2(O[C@H](CCO)C[C@H](O)[C@H]2O)O1`, the inhibition was 47.9%.

With `Cc1ccc(Nc2cc(C)nn2-c2nc(C)cc(C)n2)cc1`, the inhibition is 2%.

For the compound `Cn1c(C(=O)NCc2cccnc2)cc2sccc21`, the inhibition was 26.2%.

For the compound `O=[N+]([O-])c1ccc(Nc2ccccc2O)c2nonc12`, the inhibition was 10.2% [at 20 µM].

In the case of `Cc1[nH]nc2c1C(c1ccccc1F)CC(=O)N2` (stereo unspecified), the inhibition is -21.3%.

Regarding `O=C1C(Oc2ccccc2)C(c2ccc3c(c2)OCO3)N1CCc1ccc(F)cc1` (stereo unspecified), the inhibition is 64% (active).

In the case of `COC(=O)CCC(=O)Nc1c(C)n(C)n(-c2ccccc2)c1=O`, the inhibition was 22.3% [at 20 µM].

Turning to `COc1cc(Br)cc(-c2nc3c(c(=O)[nH]c(=O)n3Cc3ccccc3)n2C)c1O`, the inhibition was 7.6%.
